Test results reported in PubChem BioAssay (NCATS).
Inconclusive results are not listed. The source made the active and inactive calls. Calls follow the shape of the dose curve; as a rule, active = well fitted inhibition curve with a large enough effect; inconclusive = small, poorly fitted or top-dose-only effect; inactive = flat fitted curve, though single readings scatter.

system: DFO2036; experiment: qHTS profiling for inhibitors of Plasmodium falciparum proliferation (AID 504749); also: nearly all actives have a fitted effect of over 60% in size; details: P. falciparum in erythrocytes, SYBR Green DNA, 72 h; series mostly up to 28.7 µM
Procedure, shortened: (§1)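 Readout was DNA-dye fluorescence from lysed cultures, ex 485/em 535 nm. Parasitized red cells had grown 72 h with compound; data scaled between 0.29 uM artemisinin and DMSO wells and corrected using vehicle-only plates.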
Potency is read from the fitted curve at half-maximal effect.

| Compound | Potency |
| --- | --- |
| O=C(COc1ccc(Cl)cc1)OCCNC12CC3CC(CC(C3)C1)C2 | inactive |
| CCOC(=O)C1=C(C)NC(C)=C(C(=O)OCC)C1c1ccccc1C=CC(=O)OC(C)(C)C | 11.2 µM (active) |
| CN=C(NC#N)Nc1ccc(C2=NNC(=O)C[C@@H]2C)cc1 | inactive |
| CCCCCCCC(=O)O | inactive |
| O=CCCCC=O | inactive |
| CCCCCC(CC)COC(=O)CC(C(=O)OCC(CC)CCCC)S(=O)(=O)O (configuration not stated) | inactive |
| CCOC(=O)C1=CC2(CC)CCCN3CCc4c(n1c1ccccc41)C32 (configuration not stated) | 11.2 µM (active) |
| O=C(O)CCC(=O)C(=O)O | inactive |
| O=C(O)c1cc(=O)c2c3nc4ccccc4oc-3cc(=O)c2[nH]1 | inactive |
| O=C(Nc1cccc(C(F)(F)F)c1)c1cc(Br)cc(Br)c1O | 10 µM (active) |
| CC(Cc1ccc(O)c(O)c1)C(C)Cc1ccc(O)c(O)c1 (configuration not stated) | inactive |
| COC(=O)C1=C(C#N)NC(C)=C(C(=O)OC(C)C)C1c1cccc([N+](=O)[O-])c1 (configuration not stated) | 12.6 µM (active) |
| CN(C)CCCN1c2ccccc2C(C)(C)c2ccccc21 | inactive |
| IC(I)I | inactive |
| COC(=O)[C@H]1[C@H]2CC3c4[nH]c5ccccc5c4CCN3C[C@@H]2CC[C@@H]1O (some centres not stated) | inactive |
| NC(=O)c1ncn(C2OC(CO)C(O)C2O)n1 (configuration not stated) | inactive |
| CC[C@@]1(O)C(=O)OCc2c1cc1n(c2=O)Cc2cc3c([N+](=O)[O-])cccc3nc2-1 | 5.01 µM (active) |

system: DIV14; experiment: as above; details: P. falciparum in erythrocytes, SYBR Green DNA, 72 h; series mostly up to 28.7 µM
Procedure, shortened: as §1

| Compound | Potency |
| --- | --- |
| C=C1C(=CC=C2CCC[C@@]3(C)[C@@H]2CC[C@H]3[C@H](C)CCCC(C)C)C[C@@H](O)C[C@@H]1O | inactive |
| O=C(COc1ccc(Cl)cc1)OCCNC12CC3CC(CC(C3)C1)C2 | inactive |
| CCOC(=O)C1=C(C)NC(C)=C(C(=O)OCC)C1c1ccccc1C=CC(=O)OC(C)(C)C | 12 µM (active) |
| CCCCCCCC(=O)O | inactive |
| CC(=O)Oc1cc(C)c(OC(C)=O)c2ccccc12 | 6.01 µM (active) |
| O=CCCCC=O | inactive |
| O=C(Nc1ccc(Br)cc1)c1cc(Br)c(Br)s1 | 10.7 µM (active) |
| O=C1CSC2(CCN(CCCN3c4ccccc4Sc4ccc(Cl)cc43)CC2)N1 | 15.1 µM (active) |
| CCCCCCOc1ccc(C(=N)N(CCCC)CCCC)c2ccccc12 | 12 µM (active) |
| O=C(O)CCC(=O)C(=O)O | inactive |
| O=C(Nc1cccc(C(F)(F)F)c1)c1cc(Br)cc(Br)c1O | 13.5 µM (active) |
| C#C[C@]1(O)CC[C@H]2[C@@H]3CCC4=CCCC[C@@H]4[C@H]3C(=C)C[C@@]21CC | inactive |
| COC(=O)C1=C(C#N)NC(C)=C(C(=O)OC(C)C)C1c1cccc([N+](=O)[O-])c1 (configuration not stated) | 7.57 µM (active) |
| CN(C)CCCN1c2ccccc2C(C)(C)c2ccccc21 | 8.49 µM (active) |
| CC1=C(/C=C/C(C)=C/C=C/C(C)=C/CO)C(C)(C)CCC1 | 12 µM (active) |
| NC(=O)c1ncn(C2OC(CO)C(O)C2O)n1 (configuration not stated) | inactive |
| Clc1cc(Cl)c(OCC#CI)cc1Cl | 9.53 µM (active) |
| COc1cc(-c2ccc(-[n+]3nc(-c4ccccc4)nn3-c3ccc([N+](=O)[O-])cc3)c(OC)c2)ccc1-[n+]1nc(-c2ccccc2)nn1-c1ccc([N+](=O)[O-])cc1 | 12 µM (active) |

system: DIV17; experiment: as above; details: P. falciparum in erythrocytes, SYBR Green DNA, 72 h; series mostly up to 28.7 µM
Procedure, shortened: as §1

| Compound | Potency |
| --- | --- |
| O=C(COc1ccc(Cl)cc1)OCCNC12CC3CC(CC(C3)C1)C2 | inactive |
| CCOC(=O)C1=C(C)NC(C)=C(C(=O)OCC)C1c1ccccc1C=CC(=O)OC(C)(C)C | 15.1 µM (active) |
| CCCCCCCC(=O)O | inactive |
| CC(=O)Oc1cc(C)c(OC(C)=O)c2ccccc12 | 6.75 µM (active) |
| O=C1CSC2(CCN(CCCN3c4ccccc4Sc4ccc(Cl)cc43)CC2)N1 | 15.1 µM (active) |
| CCCCCCOc1ccc(C(=N)N(CCCC)CCCC)c2ccccc12 | 12 µM (active) |
| O=C(O)CCC(=O)C(=O)O | inactive |
| O=C(Nc1cccc(C(F)(F)F)c1)c1cc(Br)cc(Br)c1O | 13.5 µM (active) |
| C#C[C@]1(O)CC[C@H]2[C@@H]3CCC4=CCCC[C@@H]4[C@H]3C(=C)C[C@@]21CC | inactive |
| CCN(CC)CCOc1ccc(-c2nc3cc(Cl)ccc3s2)cc1 | 15.1 µM (active) |
| COC(=O)C1=C(C#N)NC(C)=C(C(=O)OC(C)C)C1c1cccc([N+](=O)[O-])c1 (configuration not stated) | 13.5 µM (active) |
| CN(C)CCCN1c2ccccc2C(C)(C)c2ccccc21 | 4.78 µM (active) |
| IC(I)I | inactive |
| CC1=C(/C=C/C(C)=C/C=C/C(C)=C/CO)C(C)(C)CCC1 | 16.9 µM (active) |
| NC(=O)c1ncn(C2OC(CO)C(O)C2O)n1 (configuration not stated) | inactive |
| Clc1cc(Cl)c(OCC#CI)cc1Cl | 13.5 µM (active) |
| COc1cc(-c2ccc(-[n+]3nc(-c4ccccc4)nn3-c3ccc([N+](=O)[O-])cc3)c(OC)c2)ccc1-[n+]1nc(-c2ccccc2)nn1-c1ccc([N+](=O)[O-])cc1 | 15.1 µM (active) |
